Six1-Eya2 inh: qHTS Assay for Inhibitors of the Six1/Eya2 Interaction | AlphaScreen GST-Six1/His-Eya2 binding, biochemical; stronger effect = lower value | activity change, % (no concentration beside the values) | 360,000 tested, 0.56% active | AID 651725, 2012
Target sequence (O00167 whole entry, looked up): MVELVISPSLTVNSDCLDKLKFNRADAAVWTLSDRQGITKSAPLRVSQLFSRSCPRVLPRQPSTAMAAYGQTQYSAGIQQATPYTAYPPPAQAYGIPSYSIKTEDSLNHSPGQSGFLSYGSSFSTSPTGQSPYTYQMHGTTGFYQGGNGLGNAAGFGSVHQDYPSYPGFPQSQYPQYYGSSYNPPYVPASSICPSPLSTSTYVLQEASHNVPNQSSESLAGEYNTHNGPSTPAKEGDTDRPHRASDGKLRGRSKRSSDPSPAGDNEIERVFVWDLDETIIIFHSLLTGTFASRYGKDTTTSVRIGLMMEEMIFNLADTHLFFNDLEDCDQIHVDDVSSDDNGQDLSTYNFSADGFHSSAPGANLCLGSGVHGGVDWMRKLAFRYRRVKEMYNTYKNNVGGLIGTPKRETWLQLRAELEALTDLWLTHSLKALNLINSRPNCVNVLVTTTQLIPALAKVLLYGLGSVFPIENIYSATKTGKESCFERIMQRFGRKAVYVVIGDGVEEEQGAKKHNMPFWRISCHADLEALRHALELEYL
Target sequence (Q15475 whole entry, looked up): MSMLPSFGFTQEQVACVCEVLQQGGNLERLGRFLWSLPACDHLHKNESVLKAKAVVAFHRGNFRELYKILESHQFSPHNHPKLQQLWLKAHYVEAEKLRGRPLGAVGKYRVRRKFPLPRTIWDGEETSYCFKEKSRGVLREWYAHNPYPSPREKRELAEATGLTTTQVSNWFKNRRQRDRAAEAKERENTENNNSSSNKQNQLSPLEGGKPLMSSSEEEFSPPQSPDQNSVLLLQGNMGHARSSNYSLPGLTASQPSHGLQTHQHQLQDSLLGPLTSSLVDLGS
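GST-Six1 + His-Eya2 (5X stock: 250/500 nM); Tris pH 8.0, 300 mM NaCl, 0.05% BSA, 0.02% Tween 20; GSH donor/Ni acceptor beads; 1 h 37 °C dark; AlphaScreen readout.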
CtBP-E1A inh: qHTS Assay for Inhibitors of the CtBP/E1A Interaction; 340,000 tested, 0.49% active; AlphaScreen GST-E1A/His-CtBP binding, 1536-well; stronger effect = lower value; activity change, % (no concentration beside the values); AID 651724, 2012; CtBP / adenovirus E1A interaction (AlphaScreen)
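Homogeneous bead-based format: GST-tagged E1A captured on glutathione donor beads, His-tagged CtBP on nickel acceptor beads; compounds precede bead addition by 2 h at 37 °C.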
Akt phos inh: HTS Assay for Inhibitors of Akt Phophorylation: Primary Screen; Neuro2A IGF-stimulated pAkt S473 HTRF, 20 min; stronger effect = lower value; activity change, % for hits at 50 µM; 360,000 tested, 0.32% active; AID 651550, 2012; in the data active = activity change below about -80%; inconclusive = mostly about -51% to -80%
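Neuro2A cells in DMEM with 0.5% FBS, overnight at 37 deg C, given compound at single 50 µM final, then IGF (6 nM final) for 20 min at 37 deg C. Lysed; phospho-Akt Ser473 by HTRF after 24 h, 665/615 ratio.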
PI5P4K alpha inh: qHTS for Inhibitors of phosphatidylinositol 5-phosphate 4-kinase (PI5P4K); Phosphatidylinositol 5-phosphate 4-kinase type-2 alpha (Homo sapiens), P48426; PI5P4Kalpha enzyme, ADP-Glo luminescence, 60 min; stronger effect = lower value; max response, %; 330,000 tested, 1.2% active; AID 652105, 2013; active = max response of -50% or lower; inconclusive = between -30% and -50%; inactive = -30% or higher; note: value at the top dose of about 77 µM
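Reactions run in 0.038 M HEPES pH 7.4, 0.28 mM EGTA, 0.1% CHAPS and 5% DMSO, with PI5P4Kalpha, substrate, compound and 5 microM ATP final, one hour at room temperature. Readout is ADP-Glo luminescence.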
PI4K2A block: qHTS for small molecular inhibitors of PI4K2A. purified PI4K2A, ADP-Glo luminescence, 1 h; stronger effect = lower value. activity change, negative = inhibition, % at 76.9 µM. 420,000 tested, 0.13% active; in the data active = activity change below about -50%; inconclusive = mostly about -30% to -49%
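Compounds are screened against recombinant PI4K2A using PI as substrate and ATP, the latter dispensed at 300 microM. Reactions run one hour at ambient temperature before ADP-Glo detection; full inhibition defined by wells lacking enzyme.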
Of the large screens only hits and unclear results are named; the others gave an inactive call. A selection: hits, their analogues and other compounds. The true share with any hit is near 1.8%. Cut-off read from the data, not from the text of the source, unless noted: active = activity change below about -65%; inconclusive = mostly about -30% to -63%; inactive = weaker than that.

CN(Cc1cnn(C)c1)C(=O)c1ccc(OC2CCN(CCc3ccccc3)CC2)cc1	none
Cc1cccnc1Nc1nc(-c2ccccn2)cs1	Six1-Eya2 inh -78, CtBP-E1A inh -95
Nc1cc([N+](=O)[O-])ccc1Nc1ccc(O)cc1	Six1-Eya2 inh inconclusive, PI5P4K alpha inh -57.4 (no result: CtBP-E1A inh)
CC1=NN(c2ccccc2)C(=O)C1N=Nc1ccc(N)cc1 (configuration not stated)	Six1-Eya2 inh -71, CtBP-E1A inh inconclusive, PI4K2A block inconclusive
Cc1cccc(Cc2c(C)nc3c(-c4ccccc4)c(C)[nH]n3c2=O)c1	none (no result: Six1-Eya2 inh, CtBP-E1A inh, Akt phos inh, PI5P4K alpha inh)
COc1ccc(-n2c(-c3ccc(Cl)cc3Cl)n[nH]c2=S)c(OC)c1	PI5P4K alpha inh -64
O=[N+]([O-])c1ccc(-c2c[nH]c(=S)[nH]2)cc1	PI5P4K alpha inh -77
CC12CCC(C/C1=N\OC(=O)c1ccc(F)cc1)C2(C)C (configuration not stated)	Akt phos inh -96.4%
COC(=O)C[C@H]1c2cc(F)ccc2S(=O)(=O)N1Cc1ccccc1	PI4K2A block -60
COc1ccccc1N=Nc1ccc(O)c2ncccc12	Six1-Eya2 inh -70, PI5P4K alpha inh inconclusive, PI4K2A block inconclusive (no result: CtBP-E1A inh)
O=c1c(O)c(-c2ccccc2)oc2cc(O)cc(O)c12	PI5P4K alpha inh inconclusive
CC(=O)Oc1ccc(/C=C2/CCc3ccccc3C2=O)cc1	PI5P4K alpha inh inconclusive, PI4K2A block -79
CN(CC(=O)Nc1cccc(F)c1)C(=O)c1cc(S(=O)(=O)N(C)C)ccc1N1CCCC1	none
Cn1cc(CNC(=O)Nc2ccc3c(c2)OCO3)cn1	Akt phos inh -105.9%
NC(Cc1ccc(Cl)cc1)c1csc(Nc2nccc(C(F)(F)F)n2)n1 (configuration not stated)	none
CCOC(=O)c1ccc2nc(C(F)(F)F)[nH]c(=O)c2c1	PI5P4K alpha inh -57
Cn1c(CC(=O)Nc2ccccc2)nnc1SCC(=O)NC1CCCC1	none
COc1cc2[nH]c(=S)nc(NC3CCCCCC3)c2cc1OC	Six1-Eya2 inh -71.3, CtBP-E1A inh -67.1
O=C(NC(=S)NNC(=O)c1cc2ccccc2cc1O)c1ccco1	Six1-Eya2 inh -91.4, CtBP-E1A inh -93.9
COc1ccc(C(=O)/C=C/c2ccc(OC)c(CN3CCOCC3)c2)cc1	CtBP-E1A inh inconclusive
COc1ccc(N=C2NC(=O)/C(=C/c3ccco3)S2)cc1	none (no result: CtBP-E1A inh)
S=c1ncc2[nH]c(=S)[nH]c2[nH]1	PI5P4K alpha inh -84
CCOC(=O)C1(Cc2ccc(OC)cc2)CCN(C(=O)C2=CCCC2)CC1	PI5P4K alpha inh -94.5
O=C(Nc1c(-c2ccccc2)[nH][nH]c1=O)c1ccc2c(c1)OCO2	PI4K2A block inconclusive
O=C(COCc1cc(-c2cccs2)on1)N1CCN(c2ccccc2)CC1	none (no result: Six1-Eya2 inh, CtBP-E1A inh, Akt phos inh, PI5P4K alpha inh)
Cc1c(C(=O)NC2CCCCC2)sc2ncnc(N3CCN(c4ccccc4)CC3)c12	none
c1ccc(CN2C3=NCCN3c3ccccc32)cc1	none
Cc1ccc(C(=O)COC(=O)CSc2cccc3cccnc23)c(C)c1	CtBP-E1A inh -77
CN1C(=O)CC(N2CCN(CC(=O)N3CCCC3)CC2)C1=O (configuration not stated)	Akt phos inh -113%
O=c1c(N2CCc3ccccc3C2)csc2ccc(Br)cc12	none (no result: Six1-Eya2 inh, CtBP-E1A inh, Akt phos inh, PI5P4K alpha inh)
O=C(CSc1ccc(-c2ccccn2)nn1)NC1CCCC1	Six1-Eya2 inh -88, CtBP-E1A inh -76
CCS(=O)(=O)C1=NN2C(=N)/C(=C\c3ccc(SCc4ccco4)o3)C(=O)N=C2S1	Six1-Eya2 inh inconclusive, PI5P4K alpha inh -91.0
COC(=O)CCCC1=CC2=C(c3ccccc3)C(=O)C(C)(OC(=O)C3CCCC3)C(=O)C2=CN1CCN1CCOCC1 (configuration not stated)	none
N#CC(C#N)=C1NC2(CCCCC2)Cc2ccccc21	none (no result: CtBP-E1A inh)
Brc1ccc(-c2nnc3sc(CN4CCC5(CC4)OCCO5)cn23)cc1	Akt phos inh -101.8% (no result: PI5P4K alpha inh)
O=C(O)c1cccc(Cn2c(Cl)c(/C=N/NC(=O)c3ccccc3Cl)sc2=O)c1	none
Cc1ccccc1C(=O)N1CCC(C(=O)OCc2ccccn2)CC1	none
O=C(Cn1nc(Cc2ccncc2)c2ccccc2c1=O)N1CCc2ccccc2C1	CtBP-E1A inh -68
Cc1nc2c(-c3ccc(Cl)cc3)c(C)[nH]n2c(=O)c1Cc1ccccc1	Six1-Eya2 inh -76, CtBP-E1A inh -82
Cc1nc(=O)c(-c2ccccc2)c(C)n1CC1CCCO1 (configuration not stated)	none
CC1=C(C(=O)OCc2ccccc2)C(c2ccc([N+](=O)[O-])cc2)NC(=O)N1CCCCCC(=O)O (configuration not stated)	PI5P4K alpha inh inconclusive
O=C1OCCN1C(=O)[C@H]1[C@H](c2ccccc2)C(c2ccc(F)cc2)=NN1c1ccc(Br)cc1	none
O=C1c2ccccc2S(=O)(=O)c2cc(-c3nn[nH]n3)ccc21	PI5P4K alpha inh -73.5
CCCNc1nc(N2CCOCC2)nc(N2CCOCC2)n1	none (no result: PI5P4K alpha inh)
O=c1c2c([nH]c3ccccc13)C(=C1CCCC1)CC2	PI5P4K alpha inh -52
O=c1c(O)c(-c2ccc(O)cc2O)oc2cc(O)cc(O)c12	PI4K2A block -67 (no result: Six1-Eya2 inh, CtBP-E1A inh, Akt phos inh, PI5P4K alpha inh)
CCOc1cc([N+](=O)[O-])cc(/C=N/NC(=O)c2c(-c3ccccc3)noc2C)c1O	Six1-Eya2 inh -91, CtBP-E1A inh -92
O=C(Nc1ccc(C(=O)N2CCCCC2)cc1)c1ccccc1	PI4K2A block inconclusive
Cc1ccc(C2=Nc3ccccc3N=C(c3ccco3)C2)c(O)c1	Akt phos inh -125%
CSc1ccccc1-c1nnc(-c2ccccc2)o1	none
CCOc1cc(/C=C2/C(=N)N3C(=NC2=O)SN=C3S(C)(=O)=O)ccc1OC(=O)c1ccco1	CtBP-E1A inh inconclusive, PI5P4K alpha inh inconclusive
O=C(Nc1ccc(Br)cc1)c1ccc(N2C(=O)C3CCCCC3C2=O)cc1 (configuration not stated)	none
CCCCn1c(=O)[nH]c(=O)c2c1nc(-c1cc(Cl)c(OC)c(OC)c1)n2C	none
O=c1c2ccccc2nc(-c2ccco2)n1-c1nc2ccccc2s1	none
COc1ccc(Cn2c(/C=C/c3ccccc3)nc3ccccc32)cc1	none (no result: PI5P4K alpha inh)
CC1CCN(CCC(=O)Nc2ccc(Br)cc2)CC1	none (no result: PI5P4K alpha inh)
COc1ccc(S(=O)(=O)NCCSCc2ccccc2C)cc1Br	Akt phos inh -114%
CCS(=O)(=O)N1CCC(C(=O)NCc2ccco2)CC1	none (no result: PI5P4K alpha inh)
COc1ccccc1-n1c(C)cc(/C=C2/C(=N)N3C(=NC2=O)SN=C3S(C)(=O)=O)c1C	PI5P4K alpha inh -51
CCN(CC)C(=O)c1ccc2nc(-c3ccccc3)c(-c3ccccc3)nc2c1	none
COC(=O)c1cc(Br)ccc1NC(=O)Nc1ccc(C)cc1	Akt phos inh -115.2%
O=C(C=Cc1ccco1)c1ccc([N+](=O)[O-])cc1	none
